About 2,600 (16%) of roughly 16,000 compounds were called active. About 20% were inconclusive and are not listed. Many of the other results were omitted from the sample, so actives are more common in it than they were. Values without a mark were called inactive. Calls come from the whole dose curve; as a rule, active = well fitted curve in the direction sought with a large enough effect; inconclusive = small, poorly fitted or top-dose-only effect, or effect the other way; inactive = no such curve, though single readings can be large or run the other way.
Each molecule was assayed against Cytochrome P450 2D6 (Homo sapiens) (UniProt P10635) (assay: Cytochrome panel assay with activity outcomes). Conditions: recombinant CYP, pro-luciferin dealkylation, luminescence, p450-cyp2d6; series mostly up to 57.1 µM.
% is set by controls: 0 for no effect and ±100 for the full control effect.

Chain of Cytochrome P450 2D6 (Homo sapiens) (P10635 whole entry, looked up): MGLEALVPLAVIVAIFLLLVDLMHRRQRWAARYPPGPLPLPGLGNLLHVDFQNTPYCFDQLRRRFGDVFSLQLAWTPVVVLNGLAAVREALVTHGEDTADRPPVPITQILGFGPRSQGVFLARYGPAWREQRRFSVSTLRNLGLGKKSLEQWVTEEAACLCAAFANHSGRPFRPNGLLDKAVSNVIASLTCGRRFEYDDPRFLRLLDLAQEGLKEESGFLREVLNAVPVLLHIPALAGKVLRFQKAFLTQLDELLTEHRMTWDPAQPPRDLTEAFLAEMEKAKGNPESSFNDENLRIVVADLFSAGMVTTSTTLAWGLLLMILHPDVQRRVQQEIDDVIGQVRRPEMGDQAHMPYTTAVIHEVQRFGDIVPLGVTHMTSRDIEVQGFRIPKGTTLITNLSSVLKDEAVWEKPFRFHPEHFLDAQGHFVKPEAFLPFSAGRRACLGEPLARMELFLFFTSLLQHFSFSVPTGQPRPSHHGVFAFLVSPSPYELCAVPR

SMILES | AC50 | activity, negative = inhibition
COCCCNC(=S)NC1CC2CCCC(C1)N2Cc1cccs1 (stereo not given) | 0.891 µM (active) | 
COCCNC(=S)N1C2CCC1CC(NC(=O)NC13CC4CC(CC(C4)C1)C3)C2 (stereo not given) | inactive | 
O=S(=O)(O)/C(=C\c1ccccc1)c1ccccc1 (tested in a mixture with another compound) |  | -7.27% [at 11.4 µM]
Cc1ccc(C2CC(=O)C(C=NCCN3CCN(C(=O)Cc4ccccc4)CC3)=C(O)C2)cc1 (stereo not given) | inactive | 
Cc1cc[c]([Sb]2[O][C@H]([C@H](O)[C@H](O)C(=O)O)[C@@H](CO)[O]2)cc1 |  | 10.9% [at 11.4 µM]
CC(C)CN1CC[C@@]2(CCCN(C(=O)Oc3ccccc3)C2)C1 | 6.31 µM (active) | 
C=C(C)[C@H]1CC[C@]2(C(=O)O)CC[C@]3(C)[C@@H](CC[C@H]4[C@@]5(C)CC[C@@H](O)C(C)(C)[C@@H]5CC[C@@]43C)[C@H]12 |  | 7.05% [at 25.6 µM]
NC(=O)c1ccc(C(=O)Nc2ccc([As](=O)(O)O)cc2)cc1 |  | -0.507% [at 11.4 µM]
C/C(=C\c1ccc(N(C)C)cc1)[N+](=O)[O-] | inactive | 
Cc1oc(-c2ccccc2F)nc1CS(=O)CC(=O)N1CCC2(CC1)OCCO2 (stereo not given) | inactive | 
COc1cc(CN2CCN(C(=O)COc3ccccc3)CC2)cc(OC)c1OC | inactive | 
Cc1nc(-c2ccc(-c3ccc(C(=O)N4CCc5cc6c(cc54)C4(CCN(C)CC4)CO6)cc3)c(C)c2)no1 | 31.6 µM (active) | 
NCC#Cc1ccccc1 | inactive | 
N#CC(C#N)=Cc1cc(O)c(O)c(O)c1 | inactive | 
Cc1ccccc1-n1c(O)c(C=Nc2ccc(N(C)C)cc2)c(=O)[nH]c1=O | inactive | 
O=C(c1ccco1)N1CCC[C@@]2(CCN(Cc3ccncc3)C2)C1 | 12.6 µM (active) | 
Cc1nnc2ccc(-c3cccc(C(F)(F)F)c3)nn12 | inactive | 
CCN(CC)CCO[C@H]1CC[C@@]2(C)C(=CC[C@@H]3[C@H]2CC[C@]2(C)C(=O)CC[C@H]32)C1 | 0.0794 µM (active) | 
Cc1c(C(=O)c2ccc3ccccc3c2)c2cccc3c2n1[C@H](CN1CCOCC1)CO3 | inactive | 
O=C(O)CCCc1ccc(N(CCCl)CCCl)cc1 | inactive | 

SMILES | AC50 | activity, negative = inhibition
NCCc1c[nH]c2ccc(OC(=O)C(=O)O)cc12 |  | -17.3% [at 11.4 µM]
CCCn1c(C)c(C(=O)c2cccc3ccccc23)c2ccccc21 | inactive | 
COc1cc(/C=N/NC(=O)CN2CC(c3ccccc3)CC2=O)ccc1OC(=O)N(C)C (stereo not given) | inactive | 
Cn1cnc(CCN)c1 | inactive | 
O=[N+]([O-])c1ccc(N2CCNCC2)cc1NCC1CCCO1 (stereo not given) | inactive | 
CN1CCc2nc3sc(C(=O)NC(C)(C)C)c(N)c3cc2C1 | inactive | 
C=Cn1ccnc1P(=S)(c1nccn1C=C)C1CCCCC1 | inactive | 
CCN(CC)CC#CCOC(=O)[C@@](O)(c1ccccc1)C1CCCCC1 | 10 µM (active) | 
N#Cc1ccc(CN2CCC3(CC2)CCN(C(=O)Oc2ccccc2)CC3)cc1 | inactive | 
Clc1ccc(C(c2ccc(Cl)cc2)n2cc[n+](C[C@@H](OCc3ccc(Cl)cc3Cl)c3ccc(Cl)cc3Cl)c2)cc1 | 0.0398 µM (active) | 
CN1C[C@H](CO)C=C2c3cccc4[nH]cc(c34)C[C@@H]21 | 0.126 µM (active) | 
O=C1NCN(c2ccccc2)C12CCN(C[C@H]1COc3ccccc3O1)CC2 | 0.0631 µM (active) | 
C[N+]1([O-])[C@@H]2CC(OC(=O)[C@@H](CO)c3ccccc3)C[C@@H]1[C@H]1O[C@H]12 (stereo not given in full) | inactive | 
CCS(=O)(=O)Nc1cccc(C(=C2CCCCC2)c2cnc[nH]2)c1 | 7.94 µM (active) | 
C=C[C@@H]1CN2CC[C@H]1C[C@H]2[C@H](O)c1ccnc2ccccc12 | 3.98 µM (active) | 
Cn1c(O)c(C(c2ccccn2)c2c(O)n(C)c(=S)[nH]c2=O)c(=O)[nH]c1=S | inactive | 
COC(=O)N1CCC2(CCCN(C)C2)CC1 | inactive | 
CCOc1ccc2c(c1)C(C)=CC(C)(C)N2 | 2.51 µM (active) | 
CC(=O)NBr | inactive | 
COc1cc(CCN)c(OC)c(OC)c1 |  | 0.204% [at 11.4 µM]

SMILES | AC50 | activity, negative = inhibition
C[C@]12CC[C@H]3c4ccc(O)cc4CC[C@@H]3[C@H]1CC[C@@H]2OP(=O)(O)O |  | 11.2% [at 11.4 µM]
COC(=O)[C@@H]1[C@@H]2C[C@H]3c4[nH]c5cc(OC)ccc5c4CCN3C[C@@H]2C[C@H](OC(=O)/C=C\c2cc(OC)c(OC)c(OC)c2)[C@H]1OC | inactive | 
COc1ccc(NC(=O)N2CCCC3(CCN(C(=O)Oc4ccccc4)CC3)C2)cc1 | inactive | 
O=C(O)c1ccccc1-c1c2cc(Br)c(=O)cc-2oc2[c]([Hg])c(O)c(Br)cc12 | inactive | 
CC1=C2[C@@H]3OC(=O)[C@@H](C)[C@@H]3CC[C@]2(C)C=CC1=O | inactive | 
CCCN1CCC[C@@H]2Cc3[nH]ncc3C[C@H]21 | inactive | 
CN(C)C(=O)Oc1ccc[n+](C)c1 | inactive | 
C#CCN(C)[C@H](C)Cc1ccccc1 | inactive | 
CC(C)C[C@H]1C(=O)N2CCC[C@@H]2[C@@]2(O)O[C@](NC(=O)[C@@H]3C=C4c5cccc6[nH]cc(c56)C[C@@H]4N(C)C3)(C(C)C)C(=O)N12 | inactive | 
COc1cc2c(cc1OC)[C@]13CC[N@+]4(C)CC5=CCO[C@H]6CC(=O)N2[C@@H]1[C@@H]6[C@@H]5C[C@]34O |  | -2.44% [at 11.4 µM]
NNC(N)=O | inactive | 
COc1ccc2c3c([nH]c2c1)C(C)=NCC3 | 3.98 µM (active) | 
C=CCN1C[C@H](C)N([C@H](c2ccc(C(=O)N(CC)CC)cc2)c2cccc(OC)c2)C[C@H]1C | 1.58 µM (active) | 
COc1ccc(C2SCC(=O)Nc3c2c(C)nn3C2CCOC(C)(C)C2)cc1 (stereo not given) | inactive | 
C[C@@H]1O[C@H](C[N+](C)(C)C)CS1 | inactive | 
O=C(O)[C@H]1C[C@@H]1[C@H](NP(=O)(c1ccccc1)c1ccccc1)c1ccccc1 | inactive | 
NC(=O)CN1CCCC1=O | inactive | 
C[C@H]1C(=O)O[C@@H]2CCN3CC=C(COC(=O)[C@@](C)(O)[C@@]1(C)O)[C@H]23 | inactive | 
COC(=O)c1c(C)ccc2c(O)c3c(cc12)C(=O)c1c2c(cc(O)c1C3=O)[C@@]1(C)O[C@@](C)(O2)[C@@H](O)[C@H](N(C)C)[C@H]1O |  | -17.5% [at 11.4 µM]
COC(=O)[C@H]1C(=O)c2ccccc2O[C@@](C(=O)OC)(c2ccccc2)[C@@H]1c1ccccc1 |  | 11.5% [at 11.4 µM]

— PubChem BioAssay AID1851 (National Center for Advancing Translational Sciences (NCATS), 2009)
